Results filed as inconclusive are left out. The source made the active and inactive calls. Unless noted, the call rests on the fitted dose curve; in most records, active means well fitted curve in the direction sought with a large enough effect; inconclusive means small, poorly fitted or top-dose-only effect, or another doubt; inactive means no such curve, though single readings can be large; an effect the other way counts as inactive or inconclusive.
Key:
[1] = Cell Viability - BJ (AID 421; calls by dose curve;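 further: potency means the concentration at half of the fitted maximal effect; cells exposed to compound for 40 hours at 37 °C before readout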); conditions: BJ fibroblast viability, qHTS
In short: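 Luminescent ATP signal (CellTiter-Glo, 20 min at room temperature) served as the read-out of viable BJ cells after 40 hours of compound treatment. Responses were scaled between DMSO and 100 uM tamoxifen, and AC50 values were obtained by Hill modeling.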

[2] = Cell Viability - Jurkat (AID 426;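 active means dose-dependent loss of cell ATP signal giving a full or clear fitted curve, ranked by lower potency value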;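 further: potency means the concentration at half of the fitted maximal effect; cells exposed to compound for 40 hours at 37 °C before ATP read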); conditions: qHTS
In short: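 Luminescent ATP read-out (CellTiter-Glo, 20 min at room temperature) after 40 hr compound exposure at 37 °C of Jurkat E6-1 cells, 5000/well. Decreased ATP taken as cytotoxicity; AC50 from standard Hill equation.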

[3] = Cell Viability - Hek293 (AID 427;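 active means compounds whose dose-response curve shows a full or clear partial loss of cell viability, called from curve shape rather than a numeric limit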;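 further: potency means the concentration at half of the fitted maximal effect; cells exposed to compound for 40 hours at 37 °C before reading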); conditions: qHTS
In short: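 Luminescent ATP read-out (CellTiter-Glo, 20 min RT) after 40 hr compound exposure at 37 °C in complete medium. Signal normalized to DMSO (basal) and 100 uM tamoxifen (100% inhibition); concentration-response fitted with the standard Hill equation to give AC50.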

[4] = Cell Viability - HepG2 (AID 433; calls by dose curve;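 further: potency means the concentration at half of the fitted maximal effect; potency for ATP loss meaning cytotoxicity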); conditions: qHTS
In short: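 Read-out is luciferase-based quantitation of cellular ATP as a measure of viable HepG2 cells after 40 h treatment at 37 °C. Signal decrease is scaled between DMSO-only and 100 uM tamoxifen controls, with AC50 fitted by the Hill equation.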

[5] = Cell Viability - MRC5 (AID 434; calls by dose curve;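 further: potency means the concentration at half of the fitted maximal effect; cells exposed to compound for 40 hours at 37 °C; potency reflects cytotoxicity seen as loss of intracellular ATP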); conditions: MRC5 lung fibroblast viability, qHTS
In short: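 ATP luminescence read-out (CellTiter-Glo, 20 min RT) after 40 hr, 37 °C compound exposure of 1500 MRC5 cells/well. Data normalized to DMSO (basal) and 100 uM tamoxifen (100% inhibition); AC50 from standard Hill equation.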

[6] = Cell Viability - SK-N-SH (AID 435; calls by dose curve; further: potency means the concentration at half of the fitted maximal effect); conditions: SK-N-SH neuroblastoma cell viability qHTS
In short: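 Luminescent ATP signal served as the viability read-out after 40 hours of compound treatment of human neuroblastoma SK-N-SH cells. Concentration-response data, scaled between DMSO and 100 uM tamoxifen, gave AC50 values by standard Hill modeling.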

[7] = biological target: Mitogen-activated protein kinase 10 (Mus musculus) (UniProt Q61831); experiment: JNK3 AlphaScreen Assay (AID 530; active means well fitted curve in either direction with a large enough effect, not every such curve was filed as active;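 further: kinase came from lysate of stimulated human HepG2 cells; signal reports phosphorylation of biotinylated GST-cJun 1-79 at Ser73 with 10 µM ATP; on the % scale 0 is the no-effect control and ±100 the full control effect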); conditions: JNK3 lysate, c-Jun phosphorylation; series mostly up to 57.1 µM
In short: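 HepG2 lysate (IL-1b/TNFa pre-activated) + biotin-GST-cJun 1-79 + anti-pSer73 cJun; cpd titration, 15 min RT; ATP 10 uM start; Tris pH 7.6, MgCl2, DTT, vanadate; beads in EDTA buffer; AlphaScreen.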

[8] = Cell Viability - N2a (AID 540); conditions: N2a mouse neuroblastoma cell viability; activity change, negative = cytotoxicity: at 92.2 µM (top of the series);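 further: plate controls were DMSO alone for no effect and tamoxifen control for full effect; nearly all actives have a fitted effect of over 45% in size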
In short: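 N2a mouse neuroblastoma, 1500 cells/well, 5 hr settle; compound 40 hr, 37 °C; CellTiter-Glo 20 min RT; luminescence; Hill-fit AC50.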

[9] = Cell Viability - HUV-EC-C (AID 542); conditions: HUV-EC-C endothelial cell viability, qHTS; series mostly up to 92.2 µM; further: on the % scale 0 is the no-effect control and ±100 the full control effect; nearly all actives have a fitted effect of over 35% in size
In short: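 Luminescent ATP read-out (CellTiter-Glo, 20 min room temperature) after 40 hr compound treatment of HUV-EC-C cells at 37 °C. Concentration-response data fitted with the standard Hill equation to give AC50; tamoxifen and doxorubicin served as positive controls.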

[10] = Cell Viability - H-4-II-E (AID 543); conditions: H-4-II-E rat hepatoma viability; series mostly up to 92.2 µM; further: on the % scale 0 is the no-effect control and ±100 the full control effect; nearly all actives have a fitted effect of over 35% in size
In short: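 qHTS, rat hepatoma H-4-II-E, 1500 cells/well; 40 hr compound exposure, 37 °C; CellTiter-Glo ATP luminescence after 20 min RT; AC50 by standard Hill fit.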

[11] = Cell Viability - SH-SY5Y (AID 544); conditions: SH-SY5Y neuroblastoma cell viability; viability change, negative = cytotoxic: at 92.2 µM (top of the series); further: nearly all actives have a fitted effect of over 55% in size
In short: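 SH-SY5Y, 1500 cells/well, 5 hr pre-incubation 37 °C; cpd 40 hr 37 °C; CellTiter-Glo 20 min RT; luminescence (ATP) read. qHTS concentration-response, Hill fit → AC50. Tamoxifen, doxorubicin as positive controls.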

[12] = Cell Viability - Renal Proximal Tubule (AID 545); conditions: renal proximal tubule cells viability, primary cells of rat origin; series mostly up to 91.7 µM; further: nearly all actives have a fitted effect of over 40% in size
In short: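 Luminescent ATP signal (CellTiter-Glo) served as the viability read-out after 40 hr compound exposure of freshly isolated rat proximal tubule cells at 37 °C. Concentration-dependent ATP loss was fitted with the Hill equation to give AC50.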

[13] = Cell Viability - Mesenchymal (AID 546); conditions: mesenchymal cells viability, qHTS; series mostly up to 91.7 µM;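 further: cells exposed to compound for 40 hours before reading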
In short: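 Human renal mesenchymal cells (glomerulus-derived), 1000 cells/well, 5 hr 37 °C pre-incubation; compound 40 hr, 37 °C; CellTiter-Glo, 20 min RT; luminescence; AC50 via Hill equation.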

[14] = Cellular Toxicity (caspase-3) HepG2 (AID 654); conditions: HepG2 caspase-3 activation, luminescence; series mostly up to 92.2 µM;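 further: cells exposed to compound for 16 hours before reading; 0% = DMSO alone and 100% = caspase signal from 100 µM tamoxifen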
In short: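 Luminescent Caspase-Glo 3/7 readout after 16 hr compound exposure of human hepatocellular carcinoma HepG2 cells at 37 °C; qHTS concentration-response, normalized DMSO = 0%, 100 uM tamoxifen = 100%; AC50 by standard Hill equation.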

[15] = Cellular Toxicity (caspase-3) Jurkat (AID 655); conditions: Jurkat caspase-3 activation, luminescence; caspase-3 activation: at 92.2 µM (top of the series), DMSO = 0%, tamoxifen = 100%;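 further: cells exposed to compound for 16 h at 37 °C before reading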
In short: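 5000 Jurkat cells/well; compound 16 hr, 37 °C; Caspase-Glo 3/7 added, 20 min RT; luminescence read. Norm: DMSO = 0%, tamoxifen 100 uM = 100%. AC50, Hill model.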

[16] = Cellular Toxicity (caspase-3) HUV-EC-C (AID 656); conditions: HUV-EC-C cells, caspase-3 activation (apoptosis), vehicle = 0, 100 µM tamoxifen = 100%; series mostly up to 92.2 µM
In short: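 qHTS; HUV-EC-C, 1000 cells/well; 5 hr settle, 16 hr cmpd, 37°C; Caspase-Glo 3/7, 20 min RT; luminescence. Norm: DMSO = 0%, tamoxifen 100 uM = 100%. Hill-fit AC50.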

[17] = Cellular Toxicity (caspase-3) SHSY5Y (AID 657); conditions: SH-SY5Y caspase-3 activation, DMSO zero, 10 µM staurosporine = 100%; series mostly up to 91.7 µM;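 further: cells exposed to compound for 16 hours at 37 °C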
In short: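 qHTS, SH-SY5Y, 1500 cells/well, 5 h pre-incubation 37 °C; compound 16 h 37 °C; Caspase-Glo 3/7 1 h RT; luminescence. Norm.: DMSO = 0, 10 uM staurosporine = 100%. Hill fit → AC50.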

[18] = Cellular Toxicity (caspase-3) MRC-5 (AID 659); conditions: MRC-5 cells, luminescence, normalized: DMSO 0%, 10 µM staurosporine 100%; series mostly up to 91.7 µM
In short: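 MRC-5 fibroblasts, 1500/well; 16 h cpd, 37 °C; Caspase-Glo 3/7, 1 h RT; lumi read. Norm: DMSO = 0%, 10 uM staurosporine = 100%. Hill-fit AC50 from qHTS conc-response.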

[19] = Cell Viability - NIH 3T3 (AID 541); conditions: NIH 3T3 cell viability, qHTS; activity change, negative = cytotoxicity: at 92.2 µM (top of the series);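 further: plate controls were DMSO alone for no effect and tamoxifen positive control for full effect; nearly all actives have a fitted effect of over 25% in size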
In short: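 qHTS format; 40 hr compound exposure, 37 °C; CellTiter-Glo luminescence (cellular ATP) read-out after 20 min at RT. Decrease in ATP = cytotoxicity; AC50 from standard Hill fit.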

[20] = Cellular Toxicity (caspase-3) BJ (AID 658); conditions: BJ fibroblasts, luminescence, normalized: DMSO 0%, staurosporine 100%; series mostly up to 91.7 µM;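 further: cells exposed to compound for 16 hours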
In short: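 qHTS, BJ fibroblasts, 1000 cells/well; 5 hr preincubation, 16 hr compound, 37 °C; Caspase-Glo 3/7 reagent, 1 hr RT; luminescence. DMSO = 0%, 10 uM staurosporine = 100%. Hill-equation AC50.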

Cc1ccc(C)c([N+](=O)[O-])c1
inactive: Potency [1] > 92 µM | Potency [2] > 92 µM | Potency [3] > 92 µM | Potency [4] > 92 µM | Potency [5] > 92 µM | Potency [6] > 92 µM | outcome [7] | activity change, negative = cytotoxicity [8] 2.29% | Potency [9] | Potency [10] | Potency [11] | Potency [12] | Potency [13] | Potency [14] | caspase-3 activation [15] 1.04% | outcome [16] | outcome [17] | outcome [18]

Cc1cscn1
inactive: Potency [1] > 92 µM | Potency [2] > 92 µM | Potency [3] > 92 µM | Potency [4] > 92 µM | Potency [5] > 92 µM | Potency [6] > 92 µM | activity change, negative = cytotoxicity [8] 6.1% | Potency [19] | Potency [9] | Potency [10] | Potency [11] | Potency [12] | Potency [14] | caspase-3 activation [15] 2.2% | outcome [16] | outcome [17] | outcome [20] | outcome [18]

CC(=O)Nc1cccc(N)c1
inactive: Potency [1] > 92 µM | Potency [2] > 92 µM | Potency [3] > 92 µM | Potency [4] > 92 µM | Potency [5] > 92 µM | outcome [7] | activity change, negative = cytotoxicity [8] 5.61% | Potency [19] | Potency [9] | Potency [10] | Potency [11] | Potency [12] | Potency [14] | caspase-3 activation [15] 1.66% | outcome [16] | outcome [17] | outcome [20] | outcome [18]

CC(C)N=C=NC(C)C
inactive: Potency [1] > 92 µM | Potency [2] > 92 µM | Potency [3] > 92 µM | Potency [4] > 92 µM | Potency [5] > 92 µM | Potency [6] > 92 µM | activity change, negative = cytotoxicity [8] -6.55% | Potency [9] | Potency [10] | Potency [11] | Potency [12] | Potency [13] | Potency [14] | caspase-3 activation [15] 2.33% | outcome [16] | outcome [17] | outcome [20] | outcome [18]

O=C(O)c1ccc(C(=O)O)cc1
inactive: Potency [1] > 92 µM | Potency [2] > 92 µM | Potency [3] > 92 µM | Potency [4] > 92 µM | Potency [5] > 92 µM | outcome [7] | activity change, negative = cytotoxicity [8] 0.102% | Potency [19] | Potency [9] | Potency [10] | Potency [11] | Potency [12] | Potency [13] | Potency [14] | caspase-3 activation [15] 1.28% | outcome [16] | outcome [17] | outcome [20] | outcome [18]

c1ccsc1
inactive: Potency [1] > 92 µM | Potency [2] > 92 µM | Potency [3] > 92 µM | Potency [4] > 92 µM | Potency [5] > 92 µM | Potency [6] > 92 µM | activity change, negative = cytotoxicity [8] -9.01% | Potency [19] | Potency [9] | Potency [10] | Potency [11] | Potency [13] | Potency [14] | caspase-3 activation [15] 0.61% | outcome [16] | outcome [17] | outcome [20] | outcome [18]

CC(O)CC(C)O (configuration not stated)
inactive: Potency [1] > 92 µM | Potency [2] > 92 µM | Potency [3] > 92 µM | Potency [4] > 92 µM | Potency [5] > 92 µM | outcome [7] | activity change, negative = cytotoxicity [8] -8.39% | Potency [19] | Potency [9] | Potency [11] | Potency [12] | Potency [13] | Potency [14] | caspase-3 activation [15] 0.345% | outcome [16] | outcome [17] | outcome [20]

CCNS(=O)(=O)c1ccc(C)cc1
inactive: Potency [1] > 92 µM | Potency [2] > 92 µM | Potency [3] > 92 µM | Potency [4] > 92 µM | Potency [5] > 92 µM | outcome [7] | activity change, negative = cytotoxicity [8] -13.9% | Potency [19] | Potency [9] | Potency [11] | Potency [12] | Potency [13] | Potency [14] | caspase-3 activation [15] 2.46% | outcome [16] | outcome [17] | outcome [20] | outcome [18]

Nc1cccc(C(F)(F)F)c1
inactive: Potency [1] > 92 µM | Potency [2] > 92 µM | Potency [3] > 92 µM | Potency [4] > 92 µM | Potency [5] > 92 µM | outcome [7] | activity change, negative = cytotoxicity [8] 0.982% | Potency [19] | Potency [9] | Potency [10] | Potency [11] | Potency [12] | Potency [13] | Potency [14] | outcome [20]

O=C(Cl)c1ccccc1[N+](=O)[O-]
inactive: Potency [1] > 92 µM | Potency [2] > 92 µM | Potency [3] > 92 µM | Potency [4] > 92 µM | Potency [5] > 92 µM | outcome [7] | activity change, negative = cytotoxicity [8] 0.882% | Potency [9] | Potency [10] | Potency [11] | Potency [12] | Potency [13] | Potency [14] | caspase-3 activation [15] 0.685% | outcome [16] | outcome [17] | outcome [20]

NS(=O)(=O)O
inactive: Potency [1] > 92 µM | Potency [2] > 92 µM | Potency [3] > 92 µM | Potency [4] > 92 µM | Potency [5] > 92 µM | outcome [7] | activity change, negative = cytotoxicity [8] -0.868% | Potency [19] | Potency [9] | Potency [10] | Potency [11] | Potency [12] | Potency [13] | Potency [14] | outcome [16] | outcome [17] | outcome [18]

c1ccc(Oc2ccccc2)cc1
inactive: Potency [1] > 92 µM | Potency [2] > 92 µM | Potency [3] > 92 µM | Potency [4] > 92 µM | Potency [5] > 92 µM | outcome [7] | activity change, negative = cytotoxicity [8] -0.0485% | Potency [19] | Potency [9] | Potency [10] | Potency [11] | Potency [12] | Potency [13] | Potency [14] | caspase-3 activation [15] 0.819% | outcome [16] | outcome [17] | outcome [20] | outcome [18]
